Records with an inconclusive call do not appear. Where a call stands in place of a potency, no number is given. Active and inactive are the calls of the source. Calls follow the shape of the dose curve; as a rule, active = well fitted cell-killing curve with a large enough effect; inconclusive = small, poorly fitted or top-dose-only effect, or effect the other way; inactive = flat fitted curve, though single readings scatter.

The subject of this experiment is PA-1. Nature of the experiment: Primary qHTS to identify gynecologic anti-cancer compounds using libraries of approved drugs and bioactive compounds (AID 1345084). Also: nearly all actives have a fitted effect of over 55% in size. Conditions: Gynecologic cancer cell panel viability, ATPlite luminescence, 48 h; series mostly up to 57.5 µM. Put shortly:
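Cytotoxicity screen measuring ATP content by luciferase luminescence. Each compound is applied at five concentrations for 48 h at 37 C with 5% CO2.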
In general terms: qHTS replaces the single test concentration by a dilution series.
For `CC(C)=C[C@@H]1[C@@H](C(=O)OCc2coc(Cc3ccccc3)c2)C1(C)C`, the Potency result is “inactive”.
As for `CCN(CC)C(C)C(=O)c1ccccc1` (configuration not stated), the entry is “inactive”; as for `Nc1ccc(Cl)cc1C(=O)c1ccccc1F`, “inactive”.
Next, `COc1ccc(C(=O)N2CCCC2=O)cc1`: “inactive”.
As for `CC(C)C(Br)C(=O)NC(N)=O` (configuration not stated), the entry is “inactive”; as for `C#C[C@]1(O)CC[C@H]2[C@@H]3CCC4=CC(=O)CCC4=C3C=C[C@@]21CC`, “inactive”; as for `CC(CC(C(N)=O)(c1ccccc1)c1ccccc1)N(C)C` (configuration not stated), “inactive”.
For the compound `C#C[C@]1(O)C=C[C@H]2[C@@H]3CCC4=CC(=O)CC[C@@H]4[C@H]3CC[C@@]21CC`, the Potency result is “inactive”.
As for `C[C@@H]1CC[C@H]2[C@@H](C)C(=O)O[C@@H]3O[C@@]4(C)CC[C@@H]1[C@]32OO4`, the Potency result was “inactive”.
Next, `CNC(C)Cc1ccccc1OC` (configuration not stated): “inactive”.
As for `CC(Cc1ccccc1)NCc1ccccc1Cl` (configuration not stated), the entry is “inactive”; as for `Nc1ccccc1C(=O)OCC(O)CO` (configuration not stated), “inactive”; as for `CC(C)NCC(O)c1ccc(N)c(C#N)c1` (configuration not stated), “inactive”.
As for `Sc1ccccc1Cl`, the entry is “inactive”; as for `CCN(CC)CCOC(=O)C(C)(c1ccccc1)c1ccccc1`, “inactive”.
Take `COc1ccc2[nH]cc(CCN(C(C)C)C(C)C)c2c1`: the Potency result is “inactive”.
Next, `COc1cc(CC#N)cc(OC)c1OC`: “inactive”; `O=C(CBr)Nc1ccc(Cl)cc1C(=O)c1ccccc1F`: “inactive”; `COP(=S)(OC)Oc1ccc(S(N)(=O)=O)cc1`: “inactive”.
With `C[N+](C)(C)CCOC(=O)C(O)(c1ccccc1)c1ccccc1`, the Potency entry is “inactive”.
As for `ClCCCN1CCN(c2cccc(Cl)c2)CC1`, the entry is “inactive”.
Next, `CCc1ccc(C2CCNCC2)cc1`: “inactive”.

(Values after PubChem BioAssay (NCATS).)
